Screening results (PubChem BioAssay)
An excerpt weighted towards active compounds, which were near 21% of everything screened.
SARS PLpro yeast: SARS-CoV PLP inhibition in yeast | S. cerevisiae expressing SARS-CoV PLpro, growth rescue | Potency, µM (top dose mostly 32.9 µM), usual class: activators | 330,000 compounds, 0.19% hits | AID 485353; calls by dose curve; note: nearly all actives have a fitted effect of over 55% in size
Cycloheximide cs: affects cycloheximide protein synthesis inhibition readout, counter-screen. AID 2314. cell reporter, cycloheximide protein synthesis inhibition counterscreen. 300,000 compounds, 12% hits. max response, %; in the data active = max response mostly above about 13%, no sharp cut-off; inactive = mostly below about 14%; note: read at 38.3 µM for the half of the compounds with a filed dose
NS1 inh: influenza NS1 inhibition | Potency, µM (highest dose often 46.1 µM) | 270,000 compounds, 0.4% hits; calls by dose curve; note: actives are rising curves; nearly all actives have a fitted effect of over 50% in size
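S. cerevisiae expressing influenza A NS1, grown in glucose, washed, then diluted 1:100 into pH 6.0 -URA galactose medium with 23 nl compound. Growth recovery read as OD600; NS1-free strain serves as control.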
Shiga inhibitor: inhibitors of Shiga toxin in Vero cells; inhibition, % at 38.7 µM; Vero cells, Shiga toxin protein synthesis inhibition reporter; 290,000 compounds, 9.2% hits; in the data active = inhibition mostly above about 28%, no sharp cut-off; inactive = mostly below about 43%
Pf growth 96h: inhibits malaria parasite growth, 96 h | P. falciparum luciferase reporter growth, 96 h | Potency, µM (titrated, usually from 28.7 µM), hits mostly inhibitors | 320,000 compounds, 6.9% hits
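P. falciparum expressing integrated firefly luciferase grown in erythrocytes (2% hematocrit, 0.05% parasitemia final) with compounds for 96 hours at 37 C, 5% CO2. Growth inhibition read as loss of luminescence after adding luciferase detection reagent.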
Pf growth 48h: P. falciparum growth inhibition at 48 hours (one generation) | P. falciparum luciferase growth in erythrocytes, 48 h | Potency, µM (highest dose often 28.7 µM), hits mostly inhibitors | 310,000 compounds, 5.9% hits
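Luciferase-expressing parasites in RBCs, 2% Hct / 0.1% parasitemia final; RPMI 1640 + 0.5% Albumax; 37 C, 5% CO2, one generation; luminescence read-out, lower signal = inhibition.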
Each line names hits and unclear results; the compound was inactive in the other large screens. Unless noted, calls come from the whole dose curve; as a rule, active = well fitted inhibition curve with a large enough effect; inconclusive = small, poorly fitted or top-dose-only effect, or another doubt; inactive = no such curve, though single readings can be large or run the other way.

CCCN(CC(=O)Nc1ccccc1C)C(=O)c1ccc(N2CCCCCC2)c([N+](=O)[O-])c1	Pf growth 96h inconclusive, Pf growth 48h inconclusive
COc1cccc(OCc2cc(C(=O)NC(C)c3cnn(C)c3C)no2)c1 (configuration not stated)	Cycloheximide cs 27, Shiga inhibitor 59, Pf growth 96h inconclusive
CC(C)N(Cc1ccccc1)C(=S)Nc1ccccc1F	none
Cc1ccc(CNC(=O)Nc2cccs2)cc1	Cycloheximide cs 50, Shiga inhibitor 51
O=C(O)CCC(=O)Nc1ccc(/C=C/C(=O)C2CC2)cc1	Cycloheximide cs 29.4
COc1ccc(-c2cc(C(=O)N/N=C/c3cccnc3)c3ccccc3n2)cc1	Cycloheximide cs 27, Pf growth 96h inconclusive
Cc1ccccc1N=C(NOCc1ccccc1)c1nonc1N	Pf growth 96h inconclusive, Pf growth 48h inconclusive
C/C(CC(=O)Nc1ccc(Cl)c(C(F)(F)F)c1)=N\NC(=O)c1ccccc1O	Cycloheximide cs 21.7, Pf growth 96h inconclusive, Pf growth 48h inconclusive
Cc1ccc2nc(SCC(=O)N/N=C/c3ccc(C(=O)O)cc3)cc(C)c2c1	none (no result: Shiga inhibitor)
O=C(NCC(=O)c1ccccc1)OCc1ccc([N+](=O)[O-])cc1	Cycloheximide cs 30, Pf growth 96h 13µM (no result: Shiga inhibitor)
COc1cc(OC)cc(C(=O)Nc2ccccc2C(=O)NCc2cccnc2)c1	Pf growth 96h inconclusive, Pf growth 48h inconclusive
O=C1CC(c2ccccc2Oc2cccc(Cl)c2)C(n2cncn2)C(=O)C1C1NCCc2ccccc21 (configuration not stated)	none
CCC(=O)N1CCc2cc(Br)cc(S(=O)(=O)CCC(=O)NCC3CCCO3)c21 (configuration not stated)	Pf growth 96h inconclusive, Pf growth 48h inconclusive
O=C(Nc1ccc2oc(-c3ccccc3)nc2c1)c1cc(-n2cnnc2)ccc1Cl	Cycloheximide cs 28, Shiga inhibitor 84 (no result: NS1 inh)
CS(=O)(=O)Nc1ccc(C2=NN(C(=O)c3ccco3)C(c3ccc(F)cc3)C2)cc1 (configuration not stated)	Pf growth 96h inconclusive, Pf growth 48h inconclusive (no result: NS1 inh)
Cc1ccc(S(=O)(=O)NC(C(=O)N2CCN(S(=O)(=O)c3cccc(F)c3)CC2)C(C)C)cc1 (configuration not stated)	Pf growth 48h inconclusive (no result: Cycloheximide cs, NS1 inh, Shiga inhibitor)
Cn1nc(C(=O)NCC2CCCO2)c2ccccc2c1=O (configuration not stated)	none (no result: Pf growth 96h)
C=CCN1C(=O)NC(=O)/C(=C/c2cccn2C)C1=O	none
CSCc1ccc(C(=O)NCc2ccccc2)cc1	Cycloheximide cs 31.0
CSc1ccccc1NC(=O)Nc1cccc(Cl)c1C	none (no result: NS1 inh)
CCOC(=O)C1=CN(Cc2cccc(-c3ccc(F)cc3)c2)S(=O)(=O)N(C)C1C (configuration not stated)	none (no result: Cycloheximide cs, NS1 inh, Shiga inhibitor, Pf growth 96h, Pf growth 48h)
COc1ccc(CCNC(=O)C2CCN(S(=O)(=O)c3ccc4nc5c(c(C(=O)O)c4c3)CCCC5)CC2)cc1OC	Pf growth 96h 9.3µM
COc1cccc(C(=O)Nc2ccc(-c3nc4ccccc4o3)c(O)c2)c1	Shiga inhibitor 53, Pf growth 48h inconclusive
CCn1c(=O)c2c(nc3n2CC(C)CN3CCc2ccccc2)n(C)c1=O (configuration not stated)	Pf growth 96h 8.3µM, Pf growth 48h 12µM
O=C(Nc1cccc(F)c1)N1CCN(C(=O)c2ccco2)CC1	none
CC(/C=C\C=C\c1ccccc1)=N\NC(=O)c1cncc(Br)c1	Pf growth 96h 0.93µM, Pf growth 48h inconclusive (no result: NS1 inh)
CC(=O)Nc1ccc(C(=O)N/C(=C/c2ccccc2)C(=O)NCc2ccco2)cc1	none
Cn1ccnc1SCC(=O)Nc1ccc2c(c1)OCO2	Cycloheximide cs 41 (no result: NS1 inh)
Cc1ccc(S(=O)(=O)N2[C@@H](c3ccccc3F)C(C(=O)O)=CC[C@H]2c2ccc3c(c2)OCO3)cc1	Pf growth 96h 12µM, Pf growth 48h inconclusive (no result: Cycloheximide cs, NS1 inh, Shiga inhibitor)
COc1ccc(-n2cnnc2SCC(=O)c2cc(C)n(Cc3cccs3)c2C)cc1	none
Cc1cc(C(=O)NCc2csc(-c3ccccc3)n2)no1	Cycloheximide cs 51.1, Shiga inhibitor 95.4
COc1cccc(OCc2cc(C(=O)N3CCN(C)C(c4ccccc4)C3)no2)c1 (configuration not stated)	Cycloheximide cs 32, Shiga inhibitor 77, Pf growth 96h inconclusive
O=C1Nc2ccc(Cl)cc2[C@@](C#CC2CC2)(C(F)(F)F)O1	none (no result: NS1 inh, Pf growth 96h, Pf growth 48h)
CCOc1cccc(CN2CCC(n3nccc3NC(=O)C3CCCC3)CC2)c1	none
COc1ccccc1/C=C/C(=O)NCCC1=CCCCC1	Cycloheximide cs 29, Shiga inhibitor 118, Pf growth 96h inconclusive, Pf growth 48h inconclusive
CCC(C)(C)NC(=S)Nc1ccc(-c2nc3ccc(C)cc3s2)cc1	Cycloheximide cs 43.9, Shiga inhibitor 82.1
O=C(/C=C/c1ccccc1)NCCC1=CCCCC1	Cycloheximide cs 38, Shiga inhibitor 40
CN(C)CCN(C(=O)c1ccc(S(=O)(=O)N(C)c2ccccc2)cc1)c1nc2cc3c(cc2s1)OCCO3	Cycloheximide cs 22, Shiga inhibitor 61
Cc1cc(NC(=O)CCCn2nc(C)c([N+](=O)[O-])c2C)no1	Pf growth 96h 1.5µM (no result: NS1 inh)
O=C(Nc1cccc(Cl)c1)c1cccc(N2C(=O)C3CC=CCC3C2=O)c1 (configuration not stated)	Pf growth 48h inconclusive
C[C@@H](NC(=O)[C@@H]1Cc2ccccc2CN1)C(=O)Nc1ccc2c(c1)OCO2	Cycloheximide cs 17, Pf growth 96h inconclusive
O=C(NC(=S)Nc1ccc(N2CCOCC2)cc1)c1cccs1	Cycloheximide cs 41.1, Shiga inhibitor 73.4
C/C(=N\NC(=O)C(O)(c1ccccc1)c1ccccc1)c1ccc(C)o1	none
Cc1cc(C)n(-c2ccc(F)cc2CN2CCN(C3CCCC3)C(CCO)C2)n1 (configuration not stated)	Pf growth 96h 1.65µM
O=C(N1CCCCC1)C12CC3CC(C1)CC(C(=O)N1CCCCC1)(C3)C2	none (no result: Pf growth 96h)
CC(C)OCCCNC(=S)Nc1ccc2nc3n(c(=O)c2c1)CCCCC3	none (no result: NS1 inh)
O=C(NCc1cccnc1)c1cnc2n(c1=O)CCS2	none (no result: Pf growth 96h)
COc1ccccc1NCc1ccc([N+](=O)[O-])s1	SARS PLpro yeast inconclusive, Pf growth 96h inconclusive
CCCNC(=O)c1cc(Cl)c(NC(=O)C2=CSCCO2)cc1OC	Shiga inhibitor 19
CC(C)(C)NC(=O)CN(C(=O)CCC(=O)Nc1nccs1)c1ccc2c(c1)OCCO2	none
COC(=O)CSc1ccc(S(=O)(=O)N2CCCCCC2)cc1[N+](=O)[O-]	none (no result: NS1 inh)
COc1ccc(OC)c(C(=O)NC2CC(C)(C)Cc3c2cnn3-c2ccccc2)c1 (configuration not stated)	Pf growth 48h inconclusive
Cc1ccc(S(=O)(=O)N2C[C@@H]3[C@H]4CC[C@H](C4)[C@@H]3[C@@H](C)[C@H]2C#N)cc1	none (no result: Cycloheximide cs, NS1 inh, Shiga inhibitor, Pf growth 96h, Pf growth 48h)
Cc1ccc(C2CC(c3ccccc3)=NN2C(=O)CSc2nnc(-c3ccncc3)n2C)o1 (configuration not stated)	Pf growth 96h inconclusive, Pf growth 48h inconclusive
CCCCCC(=O)Nc1ccc(C(=O)COC(=O)Cn2cnc3c2c(=O)n(C)c(=O)n3C)cc1	none (no result: Cycloheximide cs, NS1 inh, Shiga inhibitor)
